Shown are actives, neighbours in structure and some others; about 7% of the full set was active somewhere.
D3 ag – D3 dopamine receptor (human) agonism; 410,000 compounds, 0.58% hits; max activation, %; AID 652048; D3R DiscoveRx beta-arrestin cells, luminescence, 90 min; in the data active = max activation above about 30%
Target sequence (P35462 whole entry, looked up): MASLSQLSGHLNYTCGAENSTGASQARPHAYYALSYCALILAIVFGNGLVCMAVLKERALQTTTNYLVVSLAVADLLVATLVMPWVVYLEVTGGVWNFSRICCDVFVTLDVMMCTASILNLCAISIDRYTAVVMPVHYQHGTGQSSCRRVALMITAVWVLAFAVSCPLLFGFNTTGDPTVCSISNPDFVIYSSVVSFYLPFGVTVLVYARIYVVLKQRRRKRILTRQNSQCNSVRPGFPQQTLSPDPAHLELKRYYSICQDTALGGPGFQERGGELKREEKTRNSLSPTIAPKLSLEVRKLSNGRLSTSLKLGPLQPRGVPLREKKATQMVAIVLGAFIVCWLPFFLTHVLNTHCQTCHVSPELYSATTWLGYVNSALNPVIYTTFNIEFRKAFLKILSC
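Agonist mode: compounds and dopamine controls were applied to plated cells for 90 min at 37 degrees C after an overnight attachment at 1500 cells/well. Luminescent read-out followed 30 - 60 minutes at room temperature with DiscoveRx detection reagent.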
D3 antag – blocks the human D3 dopamine receptor; D3R cells, DiscoveRx beta-arrestin luminescence, antagonist mode; active compounds read low; 360,000 compounds, 2.5% hits; max response, negative = inhibition, %; P35462; AID 652054; in the data active = max response below about -50%; inconclusive = no clear call, values can overlap the other calls
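Cells plated overnight at 1500 cells/well, then exposed to library compounds with dopamine controls for 90 minutes at 37 degrees C. DiscoveRx reagent added for 30–60 minutes at room temperature; luminescence read, quantitative HTS format.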
IL-1B inflam inh – blocks inflammasome-driven IL-1 beta release. THP-1 LPS/ATP IL-1B secretion, AlphaLISA, 16 h; active compounds read low. activity change, % at 57.5 µM. 360,000 compounds, 4.7% hits. AID 743279; in the data active = activity change below about -50%; inconclusive = mostly about -30% to -49%
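Secreted IL-1B measured by AlphaLISA bead assay after 16 h compound exposure of THP-1 cells; compounds (final up to 57.5 uM) added 1 h before LPS (250 ng/mL) and ATP (1.25 mM) stimulation; lower signal means less secretion.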
ATXN2 expr inh – inhibitors of ATXN2 expression; HEK-293 ATXN2-luciferase reporter, luminescence, 24 h; Potency, µM (doses to about 57 µM), hits mostly inhibitors; 360,000 compounds, 0.72% hits; AID 1745845; note: nearly all actives have a fitted effect of over 55% in size
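ATXN2-luciferase reporter cells (luciferase flanked by upstream and downstream ATXN2 gene portions) were treated 24 h at 37 °C with compounds at up to 57 uM. SteadyGlo luminescence gave expression; GF-AFC fluorescence gave viability.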
a7 integrin act – activates integrin-mediated alleviation for muscular dystrophy; alpha7betagal myoblasts, beta-gal FDG fluorescence, 48 h; AID 624291; Potency, µM (top dose mostly 38.3 µM), actives largely listed as activators; 350,000 compounds, 0.064% hits; note: nearly all actives have a fitted effect of over 60% in size
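alpha7betagal+/- myoblasts (passage 13, 250/well) treated 48 h at 37C with compounds at 1:260 dilution of DMSO stock. Lysed, then beta-galactosidase activity read as FDG fluorescence (ex 480/em 540) after 30 min, with pre-read for autofluorescence.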
S2 tox – viability counter-screen for ATXN expression inhibitors | S2 cells (HEK-293 line with an ATXN2-luciferase reporter) viability, CellTiter-Fluor protease fluorescence, 24 h | Potency, µM (highest dose often 56.7 µM), hits mostly cytotoxic | 400,000 compounds, 0.49% hits | AID 651635; note: nearly all actives have a fitted effect of over 40% in size
Large screens that a line does not name were inactive. Unless noted, calls come from the whole dose curve; as a rule, active = well fitted curve in the direction sought with a large enough effect; inconclusive = small, poorly fitted or top-dose-only effect, or another doubt; inactive = no such curve, though single readings can be large; an effect the other way counts as inactive or inconclusive.

CCOc1ccc(C(C)=O)cc1CSC(=N)N	none
Cc1ccc(N2C(=O)CSC2c2cccs2)cc1 (stereo not drawn)	D3 antag -56.8
O=C(C1CCN(Cc2ccc(F)cc2)CC1)N(CCc1ccccc1)Cc1ccccc1	IL-1B inflam inh -89
COC(=O)CN(c1ccc(OC)cc1OC)S(=O)(=O)c1ccccc1[N+](=O)[O-]	none
O=C(COC(=O)/C=C/c1ccccc1)NC(=O)NC1CCCCC1	none
COc1ccc(-c2nc(N=Nc3ccc(O)cc3)n[nH]2)cc1	D3 antag inconclusive, IL-1B inflam inh inconclusive, S2 tox 8.9µM
COc1ccc2c(c1OC)C(=O)OC2Nc1nc(-c2ccc(-c3ccccc3)cc2)cs1 (stereo not drawn)	none
O=C1S/C(=C\c2ccc(N3CCOCC3)o2)C(=O)N1c1ccccc1	IL-1B inflam inh -104, S2 tox inconclusive
O=C1N[C@@H](c2ccccc2)COC(=O)[C@@H](Cc2ccc(F)cc2)C/C=C\C[C@H]1CC(=O)N(CCO)Cc1ccccc1	IL-1B inflam inh inconclusive, ATXN2 expr inh inconclusive, S2 tox inconclusive
COc1ccc(C(=O)NNC(=O)c2snnc2C)cc1	none (no result: IL-1B inflam inh)
O=CNc1ccc2c(c1)Cc1cc([N+](=O)[O-])ccc1-2	IL-1B inflam inh -54.7
CCOC(=O)c1nc2cc3n(c(C)c-2c1C)C(C)C(CC)=C3C (stereo not drawn)	IL-1B inflam inh -73.5
O=C(O)CCS(=O)(=O)Cc1ccccc1F	none
CCN(CC)C(=O)C1CCN(Cc2ccc(OCc3ccccc3)cc2)CC1	IL-1B inflam inh -57
Cc1cccc(C(=O)c2cn[nH]c2-c2ccccc2O)c1	D3 antag inconclusive
CCN1C(=O)/C(=C\N2CCN(C)CC2)SC1=S	none
CCCNC(=O)N1c2ccccc2Sc2ccccc21	S2 tox inconclusive
Cc1ccc(C)c(Nc2nc3ccccc3[nH]2)c1	IL-1B inflam inh -94
Cc1nc2ccccc2c2oc(C(=O)N3CC(C)CC(C)C3)cc12 (stereo not drawn)	S2 tox inconclusive (no result: ATXN2 expr inh)
CCN(c1ccc(C)cc1C)S(=O)(=O)c1nnc(NC(=O)C(C)(C)C)s1	D3 antag -74
COc1ccccc1NC(=O)c1cc([N+](=O)[O-])ccc1NCCN1C(=O)CCC1=O	S2 tox inconclusive (no result: ATXN2 expr inh)
CC(=O)NC(c1ccco1)c1cc(Cl)c2cccnc2c1O (stereo not drawn)	ATXN2 expr inh 8.9µM, S2 tox inconclusive (no result: D3 ag, D3 antag, IL-1B inflam inh, a7 integrin act)
COc1ccc(-c2[nH]ncc2-c2ccc(Cl)cc2)c(O)c1	none
CCN1CCN(C(=O)C2CCN(C(=O)c3cc4sccc4n3CC)CC2)CC1	none
Cc1c(C(=O)c2ccccc2)c2ccccn2c1CCC#N	none
CN1CCCC2(CCCN(Cc3nc(Cc4cccc(C(F)(F)F)c4)no3)C2)C1 (stereo not drawn)	IL-1B inflam inh -75
O=C1c2cccc3c([N+](=O)[O-])ccc(c23)C(=O)N1c1ccc(Cl)cn1	D3 antag inconclusive, IL-1B inflam inh -91.9, ATXN2 expr inh inconclusive (no result: S2 tox)
CCn1cnc2c1c(=O)n(CC(=O)Nc1ccc(C(N)=O)cc1)c(=O)n2Cc1ccccc1	none (no result: ATXN2 expr inh)
O=C1CCCN1c1ccc(CNS(=O)(=O)c2ccc(F)cc2)cc1	D3 antag -57
N#CCC(=O)Nc1ccc(C(=O)NNC(=O)CCN2CCN(c3ccccc3)CC2)cc1	D3 antag -83
COc1ccc(C(=O)/C=C/C(=O)N(CC(=O)NC2CCCCC2)Cc2ccccc2)c(O)c1	D3 antag -115, IL-1B inflam inh -100, ATXN2 expr inh inconclusive, S2 tox inconclusive
CCOC(=O)C1CCN(C(=O)C(=O)N2CCC(C(=O)OCC)CC2)CC1	none
COC(=O)c1[nH]c2ccc(C)cc2c1NC(=O)CN1CCN(c2ccccc2)CC1	D3 ag 36
Cc1cccc(NS(=O)(=O)c2ccc(C(=O)NCC3(N4CCCCC4)CCCCC3)cc2)c1C	D3 antag inconclusive, IL-1B inflam inh -53
Cc1cc(Nc2cccc(C(F)(F)F)c2)nc2ccc(NC(=O)Cc3ccc(Cl)cc3)cc12	ATXN2 expr inh 20µM (no result: D3 antag, IL-1B inflam inh, a7 integrin act)
CCCC(=O)N1c2ccccc2C(=C2SC(C(=O)OC)=C(C(=O)OC)S2)C(=S)C1(C)C	S2 tox inconclusive
CN(C)C(=O)C1=NOC2(C1)C(=O)Nc1ccccc12 (stereo not drawn)	none (no result: a7 integrin act)
Oc1ccc(Br)cc1CNc1cnc2ccccc2c1	none (no result: ATXN2 expr inh)
C=CCOc1ccccc1C(=O)/C=C1/C(=O)Nc2ccccc21	D3 antag inconclusive, IL-1B inflam inh inconclusive, S2 tox inconclusive
O=C1CC(/C=C/c2ccccc2)(C(=O)NC2CCCC2)N1c1ccc(S(=O)(=O)N2CCCC2)cc1 (stereo not drawn)	none
Nc1ccc(C(=O)NN2C(=O)[C@H](Cl)C2c2ccc(Cl)cc2)cc1 (stereo partly drawn)	IL-1B inflam inh -104, ATXN2 expr inh inconclusive, S2 tox 13µM
CCOc1ccc(-c2cc(C(=O)NCCCN3CCN(CC)CC3)c3ccccc3n2)cc1	IL-1B inflam inh -71, S2 tox inconclusive
COc1ccccc1C(=O)N1CCC(C(=O)c2ccc(F)cc2)CC1	D3 antag -70
CCCCN(CC)CCCNC(=O)c1ccc(CS(=O)(=O)c2c(Cl)cccc2Cl)o1	IL-1B inflam inh -77.8
CC1(C(=O)NCCCNc2ncc(C(F)(F)F)cc2Cl)C=CCN1C(=O)c1ccccc1 (stereo not drawn)	IL-1B inflam inh -77, S2 tox inconclusive
O=C(Cc1cn(Cc2cccc(Cl)c2)c2ccccc12)N1CCCCCC1	IL-1B inflam inh -65.3
CCC(=O)N1CCN(c2ccc(NC(=O)c3ccc([N+](=O)[O-])o3)cc2Cl)CC1	D3 antag inconclusive, IL-1B inflam inh -107, ATXN2 expr inh inconclusive, a7 integrin act inconclusive, S2 tox inconclusive
O=C(NCCSc1ncc(-c2ccc(F)cc2)[nH]1)c1ccco1	none
Fc1ccccc1N1CCN(Cc2cnc(Cl)s2)CC1	D3 ag 50
COc1ccc2nc(C)cc(Sc3nc4ccccc4s3)c2c1	IL-1B inflam inh -99.3
NC(=O)Nc1ccc(C(=O)OCC(=O)N(Cc2ccccc2)C2CCS(=O)(=O)C2)cc1 (stereo not drawn)	S2 tox inconclusive
O=C(Oc1c(CN2CCOCC2)cc(Cl)c2cccnc12)c1ccccc1Br	D3 antag -80, S2 tox inconclusive (no result: ATXN2 expr inh)
Cc1cc(C)c2c(NC(=O)CCl)nn(C)c2n1	IL-1B inflam inh -98, S2 tox inconclusive
COc1ccc(CCNC(=O)c2ccc3c(c2)OCCO3)cc1	S2 tox inconclusive
O=C(c1ccco1)[C@@H]1[C@@H]2C(=O)N(c3ccc(Br)cc3)C(=O)[C@@H]2C2c3ccccc3C=CN21 (stereo partly drawn)	D3 antag -56.8
CCn1c(SCC(=O)N/N=C/c2ccc(OC)c(OC)c2)nc2ccccc21	none
COc1cc(C2NCC(c3ccc(Cl)cc3Cl)c3c2[nH]c2ccccc32)cc(OC)c1OC (stereo not drawn)	IL-1B inflam inh -66.1
CCC(Oc1ccccc1)C(=O)Nc1cc(Cl)ccc1-n1cncn1 (stereo not drawn)	none

Source: PubChem
